This is an account of results in ChEMBL document CHEMBL1157539, “Thousands of chemical starting points for antimalarial lead identification” (Nature, 2010).

Common to all, as to format: functional
For test [1], the system named is Plasmodium falciparum. Nature of the test: GSK_TCMDC: Inhibition of Plasmodium falciparum 3D7 in whole red blood cells, using parasite LDH activity as an index of growth. Test compounds present at 2uM.
Test [2] deals with Plasmodium falciparum. Nature of the test: GSK_TCMDC: Inhibition of Plasmodium falciparum Dd2 in whole red blood cells, using parasite LDH activity as an index of growth. Test compounds present at 2uM.
In a further test the test system is HepG2. Nature of the test: GSK_TCMDC: Percent inhibition of human HepG2 cell line. Test compounds present at 10uM.

As a reminder, the Inhibition is the drop in the measured response relative to a control, in per cent. Lower therefore signals a response near the control. On to `CCC(CC)C(CC(=O)NC(C)(C)CCc1ccccc1OC)Nc1ccc(C#N)c2ccccc12` (centres undefined), for which the Inhibition in the test with Plasmodium falciparum [1] worked out at 93%; in the test on Plasmodium falciparum [2], 91%; with HepG2 it was 9%.
The corresponding values for `Cc1[nH]n(-c2cccc(Cl)c2)c(=O)c1-c1ccc(Cl)cc1` are 99%, 41% and 0%.
The corresponding values for `Cc1ccc(-c2ccn(Cc3ccc(OCc4ccccc4)cc3)n2)cn1.Cc1ccc(-c2ccnn2Cc2ccc(OCc3ccccc3)cc2)cn1` are 93%, 92% and 1%.
Turning to `CCN1CCN(c2ccc(Nc3c4ccccc4nc4ccccc34)cc2)CC1`, the Inhibition in the test on Plasmodium falciparum [1] was 99%; in the test with Plasmodium falciparum [2], 100%; in the test on HepG2, 24%.
The corresponding values for `Cc1nc(-c2ccc(-c3ccc(C(=O)Nc4ccc(C(C)C)c(OCCN(C)C)c4)cc3)c(C)c2)no1.O=C(O)C(=O)O` are 99%, 45% and 49%.
On to `O=C(Nc1ccc(-c2cccc(-c3nc4cc(C(F)(F)F)ccc4[nH]3)c2)cc1)c1ccc(=O)[nH]n1`, for which the Inhibition in the test on Plasmodium falciparum [1] is 87%; in the test with Plasmodium falciparum [2], 13%; in the test with HepG2, 72%.
As for `Cc1ccc(S(=O)(=O)O)cc1.N=C(NCCc1c[nH]c2ccccc12)NCc1ccccc1Cl`, the Inhibition in the test with Plasmodium falciparum [1] turned out to be 83%; with Plasmodium falciparum [2], 45%; with HepG2 it was 16%.
The corresponding values for `COc1cc(Cc2cnc(N)nc2N)cc(OCCCCCCN2C(=O)c3ccccc3C2=O)c1OC` are 95%, 3% and 15%.
For `C[C@@H](CNc1ccnc(Nc2ccc3[nH]c(=O)[nH]c3c2)n1)c1ccccc1`, in that order: 100%, 1% and 42%.
For `COc1cccc2cc(C(=O)N[C@@H](CC(C)C)C(=O)N[C@H](C=NNC(=O)OC(C)(C)C)Cc3ccccc3)oc12`, in that order: 99%, 88% and 11%.
As for `N#Cc1ccc(N2CCN(Cc3ccc(-c4ccc(-c5nc6cc(F)ccc6[nH]5)s4)cc3)CC2)nc1.O=C(O)C(F)(F)F`, the Inhibition in the test with Plasmodium falciparum [1] was found to be 100%; in the test on Plasmodium falciparum [2], 78%; in the test with HepG2 it was 12%.
The corresponding values for `CC(C)CNCc1cccc(-c2ccccc2CNC2CCN(Cc3ccccc3)CC2)c1.O=C(O)C(F)(F)F` are 100%, 39% and 25%.
For `CNC(=O)Cc1ccc(C(=O)Nc2cccc(-c3csc(-c4nc5ccccc5[nH]4)c3)c2)cc1`, in that order: 95%, 69% and 36%.
Take `CN1CCN(CCCN(Cc2ccc(-c3cccc(CNCc4ccc5c(c4)OCO5)c3)cc2)C(=O)NCCc2ccccc2)CC1.O=C(O)C(F)(F)F`: the Inhibition with Plasmodium falciparum [1] is 98%; in the test on Plasmodium falciparum [2] it was 85%; in the test on HepG2, 36%.
Take `O=C(Cc1c[nH]cn1)Nc1cccc(-c2cccc(-c3nc4ccccc4[nH]3)c2)c1`: the values for the Inhibition with Plasmodium falciparum [1], in the test on Plasmodium falciparum [2] and in the test with HepG2 were 97%, 60% and 24%, respectively.
The corresponding values for `NC(=O)C1Cc2ccccc2CN1CC(=O)Nc1ccccc1Sc1ccccc1` (centres undefined) are 100%, 99% and 5%.
On to `CO/C(=C\C=C\c1cc2cc(Cl)c(Cl)cc2[nH]1)C(=O)NCCN1CCCCC1`, for which the figures for the Inhibition with Plasmodium falciparum [1], in the test with Plasmodium falciparum [2] and with HepG2 were 81%, 86% and 16%, respectively.
For `O=C(O)C(F)(F)F.O=S(=O)(NCCN1CCCC1)c1ccc(-c2cccc(CNCCc3cccs3)c2)s1`, in that order: 99%, 44% and 39%.
